Test results: the supplement of paper PMC12350171
Where a name gives a salt, the structure may show the parent alone. Unmarked numbers belong to inactive results.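 Rule for the calls: active = normalised median growth AUC below 0.1 of DMSO control; inactive = AUC 0.1 or higher.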

Experiments:
Test in all cases: growth AUC normalised to DMSO control (median) (fraction of control); higher = less growth inhibition, active = hit call of the paper
Details in all cases: 20 µM
[1] = system: P. vulgatus RND KO
Summary of the method: (§1)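 After two overnight anaerobic passages, strains were inoculated at OD578 0.01 into mGAM in 96-well plates containing approved-drug library compounds at 20 μM and 1% DMSO. Growth was followed by reading OD578 hourly for 24 h within an anaerobic incubator. Area under the curve, taken by the trapezoidal rule up to the start of stationary phase, was normalised to same-plate vehicle wells, and the median of three biological replicates is listed.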

[2] = system: P. vulgatus WT
Summary of the method: as §1

[3] = system: S. enterica typhimurium WT
Summary of the method: as §1

[4] = system: S. enterica typhimurium tolC KO
Summary of the method: as §1
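Note: active when median AUC fell below 0.1.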

Row | SMILES | growth AUC normalised to DMSO control [1] | growth AUC normalised to DMSO control [2] | growth AUC normalised to DMSO control [3] | growth AUC normalised to DMSO control [4]
1 | CCOCC(O)COc1ccc(NC(=O)CC[S+](C)C)cc1 (configuration not stated) [Suplatast Tosylate] | 0.998 | 1.01 | 1 | 1
2 | NC(N)=Nc1nc(CSCCN/C=N/S(=O)(=O)c2ccc(Br)cc2)cs1 [Ebrotidine] | 0.995 | 1.01 | 0.998 | 0.987
3 | CS(=O)(=O)CCNCc1ccc(-c2ccc3ncnc(Nc4ccc(OCc5cccc(F)c5)c(Cl)c4)c3c2)o1 [Lapatinib] | 1.03 | 1.03 | 1 | 0.99
4 | Nc1nc2[nH]cnc2c(=S)[nH]1 [Tioguanine] | 1.01 | 1 | 0.907 | 0.876
5 | COc1nc(N)nc2c1ncn2[C@@H]1O[C@H](CO)[C@@H](O)[C@@H]1O [Nelarabine] | 0.98 | 0.981 | 0.997 | 0.981
6 | C[C@@H]1CCO[C@H]2Cn3cc(C(=O)NCc4ccc(F)cc4F)c(=O)c(O)c3C(=O)N12 [Dolutegravir] | 0.0521 (active) | 0.049 (active) | 1 | 0.907
7 | COc1ccnc(C[S+]([O-])c2nc3cc(OC(F)F)ccc3[nH]2)c1OC (configuration not stated) [Pantoprazole sodium] | 0.991 | 0.998 | 1.01 | 0.937
8 | COc1ccc(-c2ccc3cc(C(=O)O)ccc3c2)cc1C12CC3CC(CC(C3)C1)C2 [Adapalene] | 1.03 | 1 | 0.988 | 1.01
9 | CCOC(=O)O[C@]1(C(=O)OCCl)CC[C@H]2[C@@H]3CCC4=CC(=O)C=C[C@]4(C)[C@H]3[C@@H](O)C[C@@]21C [Loteprednol etabonate] | 0.853 | 0.862 | 1.01 | 0.953
10 | CC1=C(C(=O)O)N2C(=O)[C@@H](NC(=O)[C@H](N)c3ccccc3)[C@H]2SC1 [Cephalexin monohydrate] | 1.04 | 1.04 | 0.999 | 0.968
11 | CN(CCOc1ccc(NS(C)(=O)=O)cc1)CCc1ccc(NS(C)(=O)=O)cc1 [Dofetilide] | 0.985 | 0.992 | 0.999 | 1
12 | CC(C)(C)NC(=O)[C@@H]1CN(Cc2cccnc2)CCN1C[C@@H](O)C[C@@H](Cc1ccccc1)C(=O)N[C@H]1c2ccccc2C[C@H]1O [Indinavir sulfate] | 1 | 0.984 | 0.997 | 0.994
13 | COCCCOc1cc(C[C@@H](C[C@H](N)[C@@H](O)C[C@H](C(=O)NCC(C)(C)C(N)=O)C(C)C)C(C)C)ccc1OC [Aliskiren hemifumarate] | 1 | 1.05 | 0.997 | 1
14 | CC(C)(C)C(O)/C=C/c1ccc2c(c1)OCO2 (configuration not stated) [Stiripentol] | 1.01 | 1.02 | 1 | 0.93
15 | Nc1ccc(S(=O)(=O)Nc2cnc3ccccc3n2)cc1 [Sulfaquinoxaline sodium salt] | 1.01 | 1.04 | 0.985 | 1
16 | Cn1cc([S+](C)[O-])c(=O)c2ccc(F)cc21 (configuration not stated) [Flosequinan] | 1.04 | 1.03 | 0.992 | 0.99
17 | CC(=O)Nc1cccc(O)c1 [Metacetamol] | 1 | 1.01 | 1 | 0.987
18 | COC(=O)C1=C(C)NC(C)=C(C(=O)OCCN2CCN(C(c3ccccc3)c3ccccc3)CC2)C1c1cccc([N+](=O)[O-])c1 (configuration not stated) [Manidipine Dihydrochloride] | 1.03 | 1.02 | 0.999 | 1.02
19 | CCOc1ccc2nc(S(N)(=O)=O)sc2c1 [Ethoxzolamide] | 0.965 | 1 | 0.997 | 0.998
20 | C[C@H](N[C@@H](CCc1ccccc1)C(=O)O)C(=O)N1CCC[C@H]1C(=O)O [Enalaprilat dihydrate] | 0.99 | 0.986 | 0.992 | 0.995
21 | CC(C)Oc1ccc2c(=O)c(-c3ccccc3)coc2c1 [Ipriflavone] | 1.04 | 1.07 | 0.978 | 0.859
22 | CC1(C)O[C@@H]2C[C@H]3[C@@H]4CCC5=CC(=O)C=C[C@]5(C)[C@H]4[C@@H](O)C[C@]3(C)[C@]2(C(=O)CO)O1 [Desonide] | 0.783 | 0.993 | 0.996 | 1

Row | SMILES | growth AUC normalised to DMSO control [1] | growth AUC normalised to DMSO control [2] | growth AUC normalised to DMSO control [3] | growth AUC normalised to DMSO control [4]
23 | Cc1cc2nc3ccc(=[N+](C)C)cc-3sc2cc1N [Tolonium chloride] | 0.996 | 1 | 0.981 | 0.987
24 | CN(CCCN1c2ccccc2CCc2ccccc21)CC(=O)c1ccc(Cl)cc1 [Lofepramine] | 0.944 | 0.964 | 0.985 | 0.957
25 | COc1ccc(C2C(=O)c3ccccc3C2=O)cc1 [Anisindione] | 1 | 1 | 0.973 | 0.749
26 | CC1CC(OC(=O)C(O)c2ccccc2)CC(C)(C)C1 (configuration not stated) [Cyclandelate] | 0.983 | 0.975 | 1 | 0.903
27 | NC(=O)c1ncn([C@@H]2O[C@H](CO)[C@@H](O)[C@H]2O)c1O [Mizoribine] | 1.04 | 1.01 | 1.01 | 0.996
28 | C[C@H](Cc1cc2c(c(C(N)=O)c1)N(CCCO)CC2)NCCOc1ccccc1OCC(F)(F)F [Silodosin] | 1.06 | 1.05 | 1.01 | 0.961
29 | O=C(NC1CCN(CCCCC2(C(=O)NCC(F)(F)F)c3ccccc3-c3ccccc32)CC1)c1ccccc1-c1ccc(C(F)(F)F)cc1 [Lomitapide] | 1.01 | 1.05 | 1.01 | 1
30 | CCOC(=O)C(C)(N)Cc1cc(I)c(Oc2cc(I)c(O)c(I)c2)c(I)c1 (configuration not stated) [Etiroxate hydrochloride] | 0.415 | 0.571 | 1.01 | 1
31 | NC(=O)c1cn(Cc2c(F)cccc2F)nn1 [Rufinamide] | 0.994 | 0.963 | 1 | 1
32 | Cc1ccc(O)c([C@H](CCN(C(C)C)C(C)C)c2ccccc2)c1 [Tolterodine tartrate] | 1.01 | 1.01 | 1 | 0.971
33 | COc1cc(NS(=O)(=O)c2ccc(N)cc2)ncn1 [Sulfamonomethoxine] | 1.02 | 0.976 | 0.955 | 0.974
34 | NC(=O)NS(=O)(=O)c1ccc(N)cc1 [Sulfacarbamide] | 0.997 | 1.01 | 0.995 | 1
35 | Nc1nc2[nH]cc(CCc3ccc(C(=O)N[C@@H](CCC(=O)O)C(=O)O)cc3)c2c(=O)[nH]1 [Pemetrexed disodium] | 1.07 | 1.04 | 1.01 | 0.999
36 | CC(C)(C)c1ccc(C(=O)CCCN2CCC(OC(c3ccccc3)c3ccccc3)CC2)cc1 [Ebastine] | 0.999 | 1.01 | 1.01 | 0.97
37 | NC(=O)Cc1cccc(C(=O)c2ccccc2)c1N [Nepafenac] | 1.03 | 1.01 | 0.996 | 1.02
38 | CCN(CC)C(=O)C1(c2ccccc2)CC1CN (configuration not stated) [Milnacipran hydrochloride] | 1.02 | 1.01 | 0.999 | 1
39 | COc1c(-c2ccc3cc(NS(C)(=O)=O)ccc3c2)cc(-n2ccc(=O)[nH]c2=O)cc1C(C)(C)C [Dasabuvir] | 0.831 | 0.827 | 1 | 0.94
40 | Cc1c(C(=O)NN2CCCCC2)nn(-c2ccc(Cl)cc2Cl)c1-c1ccc(Cl)cc1 [Rimonabant] | 1.05 | 1.07 | 1 | 1
41 | CC(=O)N[C@@H](CCC(N)=O)C(=O)O [Acetyl-L-glutamine] | 0.995 | 1 | 0.998 | 0.999
42 | CCC(=O)c1c(O)cc(O)cc1O [Flopropione] | 0.985 | 0.986 | 0.999 | 0.994
43 | COc1cccc(CCc2ccccc2OCC(CN(C)C)OC(=O)CCC(=O)O)c1 (configuration not stated) [Sarpogrelate hydrochloride] | 1.03 | 1.05 | 1 | 0.988
